This assay is described as follows: TO-PRO-1 dye complex inhibitors on d(CAG) DNA, dose response, counter-screen, biochemical, fluorescence, late stage (AID 720649). The note with it: d(CAG) DNA duplex TO-PRO-1 dye displacement. (In general: A counterscreen serves to expose hits that act by an unwanted route or on another target.)

Some of the results follow. Activity calls are given as the source filed them. No rule for the calls is given here.

On to `O=C1CC(=O)N(Cc2ccccc2)C(=O)N1CCCCCCN1C(=O)CC(=O)N(Cc2ccccc2)C1=O`, for which the IC50 is 6.7 µM (active).

In general, IC50 refers to the concentration that inhibits the measured activity by half.

These data come from PubChem BioAssay AID720649 (The Scripps Research Institute Molecular Screening Center, 2013).
